Only some compounds are listed: those with a hit (about 11% of all), similar ones and a draw of the others.
RORg inh – blocks mouse ROR gamma transcriptional activity; P51450; Drosophila S2 Gal4-RORgamma UAS-luciferase reporter, 20 h; Potency, µM (titrated, usually from 53.6 µM), most hits filed as inhibitors; 310,000 compounds, 5.4% hits; further: nearly all actives have a fitted effect of over 60% in size
Target sequence (P51450 whole entry, looked up, the tested form may be a part): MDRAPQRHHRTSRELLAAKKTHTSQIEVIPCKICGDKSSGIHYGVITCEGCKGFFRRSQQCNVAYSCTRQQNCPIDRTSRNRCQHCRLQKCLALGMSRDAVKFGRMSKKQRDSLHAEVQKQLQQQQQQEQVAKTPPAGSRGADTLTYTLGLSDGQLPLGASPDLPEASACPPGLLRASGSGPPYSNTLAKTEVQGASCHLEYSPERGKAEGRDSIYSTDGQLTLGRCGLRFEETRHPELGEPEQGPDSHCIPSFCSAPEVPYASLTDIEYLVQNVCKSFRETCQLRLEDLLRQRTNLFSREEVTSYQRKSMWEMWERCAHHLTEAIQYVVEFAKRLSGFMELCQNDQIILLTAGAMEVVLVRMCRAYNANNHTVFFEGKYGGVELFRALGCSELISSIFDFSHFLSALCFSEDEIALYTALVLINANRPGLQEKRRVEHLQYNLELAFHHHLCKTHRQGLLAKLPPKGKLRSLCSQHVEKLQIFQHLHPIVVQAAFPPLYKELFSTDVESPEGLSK
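Using a luciferase readout, inhibitors were identified by reduced reporter activity in Drosophila cells coexpressing a copper-inducible Gal4–ROR gamma fusion and UAS-driven Photinus luciferase, incubated 20 hr after 700 uM copper sulfate.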
VP16 counter – inhibits Gal4-VP16 luciferase reporter, ROR gamma counter-screen. AID 2546. 310,000 compounds, 3.5% hits. Drosophila S2 Gal4-VP16 UAS-luciferase, luminescence, 20 h. Potency, µM (series often up to 53.6 µM), usual class: inhibitors;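 further: Gal4-VP16 expression switched on by copper sulfate through the metallothionein promoter; nearly all actives have a fitted effect of over 50% in size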
IL1B secr inh – blocks inflammasome-driven IL-1 beta release | AID 743279 | 360,000 compounds, 4.7% hits | THP-1 LPS/ATP IL-1B secretion, AlphaLISA, 16 h; active compounds read low | activity change, % at 57.5 µM; in the data active means activity change below about -50%; inconclusive means mostly about -30% to -49%
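Secreted IL-1B measured by AlphaLISA bead assay after 16 h compound exposure of THP-1 cells; compounds (final up to 57.5 uM) added 1 h before LPS (250 ng/mL) and ATP (1.25 mM) stimulation; lower signal means less secretion.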
MCF10A rerep – induces DNA re-replication in MCF 10a normal breast cells | Potency, µM (series often up to 46.1 µM), hits mostly activators | MCF 10A DNA re-replication, Hoechst nuclear intensity, 48 h | 350,000 compounds, 2.9% hits; further: nearly all actives have a fitted effect of over 50% in size
SW480 rereplic – induces DNA re-replication in SW480 colon adenocarcinoma cells; SW480 DNA re-replication, Hoechst DNA content imaging, 48 h; Potency, µM (titrated, usually from 46.1 µM), actives largely listed as activators; 340,000 compounds, 1.8% hits; AID 624297; further: nearly all actives have a fitted effect of over 55% in size
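Readout is total intensity of Hoechst-stained nuclei, excited at 405 nm and collected at 500-530 nm. Compound treatment lasted 48 hr at 37 C in 5% CO2 before staining.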
Large screens that a line does not name were inactive. Unless noted, the call rests on the fitted dose curve; in most records, active means well fitted curve in the direction sought with a large enough effect; inconclusive means small, poorly fitted or top-dose-only effect, or another doubt; inactive means no such curve, though single readings can be large; an effect the other way counts as inactive or inconclusive.

COc1ccc(C2CC(=O)c3c(O)cc(O)cc3O2)cc1O (stereo unspecified)	none
O=C(NC(=S)NCc1ccccc1Cl)c1cccs1	none (no result: RORg inh, VP16 counter)
COc1cccc(CNC(=O)CN2CCC(c3nc4ccc(C)cc4[nH]3)CC2)c1	IL1B secr inh -61, MCF10A rerep inconclusive
COc1ccc(NC(=S)NCc2cccn2C)cc1	none
O=C(O)c1ccc(N=Nc2c(O)[nH]c3ccccc23)cc1	RORg inh inconclusive, VP16 counter 35.5µM, SW480 rereplic 23.1µM
CC1CCCC(NC(=O)C2N(CCCN3CCCC3)C(=O)C3C(C(=O)Nc4ccc(Cl)cc4)C4C=CC32O4)C1C (stereo unspecified)	IL1B secr inh -65, SW480 rereplic inconclusive
O=C(Nc1ccccc1)N1N=C(c2ccc(F)cc2)CC1c1ccc(F)cc1 (stereo unspecified)	none
CCN(c1ccccc1)S(=O)(=O)c1ccc(OC)c(NC(=O)c2ccco2)c1	none (no result: RORg inh, VP16 counter, MCF10A rerep, SW480 rereplic)
CC(C)(C)N1C(=O)Cc2c1nc(N)c1c(N)nc(N3CCCCC3CO)c(C#N)c21 (stereo unspecified)	RORg inh inconclusive, MCF10A rerep 14.6µM
Cc1ccc(N2CC(C(=O)OCC(=O)c3ccc([N+](=O)[O-])cc3)CC2=O)cc1 (stereo unspecified)	IL1B secr inh -74.4
Cc1cc(-c2nn(-c3ccccc3)cc2/C=C2\SC(N)=NC2=O)ccc1OC(C)C	MCF10A rerep 4.1µM, SW480 rereplic inconclusive
Cc1cccc(N2CCN(C(=O)c3cc4n(n3)C(C(F)(F)F)CC(c3ccco3)N4)CC2)c1C (stereo unspecified)	VP16 counter inconclusive, IL1B secr inh -55, MCF10A rerep inconclusive
S=C(NCCc1ccccc1)N/N=C/c1ccc(Cl)cc1	RORg inh inconclusive, VP16 counter inconclusive, MCF10A rerep inconclusive, SW480 rereplic inconclusive
Cc1c(CCOC(=O)c2ccc(N3CCOCC3)c([N+](=O)[O-])c2)sc[n+]1CC#N	IL1B secr inh -102, MCF10A rerep 16µM
COc1cccc(NC(=S)NC(=O)Cc2ccccc2)c1	none (no result: RORg inh, VP16 counter)
O=C(Nc1nc2ccccc2[nH]1)c1cccc([N+](=O)[O-])c1	RORg inh 0.89µM, VP16 counter inconclusive
Cc1cc2cc(CNC(=S)Nc3ccc(OC(F)F)cc3)ccc2[nH]1	RORg inh 13µM, VP16 counter 22µM, MCF10A rerep inconclusive
CCOC(=O)c1csc(NC(=O)c2cc(OC)c(OC)c(OC)c2)n1	IL1B secr inh -53.9, MCF10A rerep inconclusive, SW480 rereplic 0.231µM
COC(=O)c1nn(-c2ccc3c(c2)CCN3C(C)=O)cc1O	RORg inh 7.1µM, VP16 counter 8.9µM
CCN(Cc1ccccc1)C(=O)c1ccc2c(=O)n3c(nc2c1)CCC3	none (no result: RORg inh, VP16 counter)
Nc1ccccc1C#CC(=O)c1ccccc1	RORg inh 7.08µM, VP16 counter 7.08µM, IL1B secr inh -102.1, MCF10A rerep 8.2µM, SW480 rereplic inconclusive
CCc1ccc(S(=O)(=O)NC2CC(C)(C)NC(C)(C)C2)cc1	RORg inh 2µM
O=S(=O)(/N=C(/Sc1ccccc1)c1ccccc1)c1ccccc1	IL1B secr inh -104.2
CCOC(=O)CSc1nc(-c2ccccn2)ncc1OC	RORg inh inconclusive, MCF10A rerep inconclusive
CC1CCC(NS(=O)(=O)c2ccc(N3CCCC3=O)cc2)CC1 (stereo unspecified)	VP16 counter inconclusive
O=C(O)c1ccc(N/N=C/c2ccc(OC(=O)c3cccc(Cl)c3)cc2)cc1	RORg inh inconclusive, VP16 counter 0.35µM
COc1ccc(OCC(O)CNS(=O)(=O)c2cccs2)cc1 (stereo unspecified)	none
CC(=O)OC1CC(C)OC(C)O1 (stereo unspecified)	none (no result: IL1B secr inh, MCF10A rerep, SW480 rereplic)
Cc1cccc(C(=O)Nc2nnc(-c3ccc(C(C)(C)C)cc3)s2)c1	RORg inh 14µM
c1ccc(-c2ccc(C3=Nn4c(Cn5nnc6ccccc65)nnc4SC3)cc2)cc1	RORg inh inconclusive, IL1B secr inh -57
CCOC(=O)CNC(=O)C1c2ccccc2Oc2ccccc21	none
Cc1cc(C)n(Cc2ccc(C(=O)Nc3ccc(Br)cc3C)o2)n1	IL1B secr inh -60
Cc1cccc(N2CCN(Cc3cn(C)nc3-c3ccccc3F)CC2)n1	MCF10A rerep 7.31µM, SW480 rereplic 3.26µM
COc1ccccc1-n1c(-c2ccc(F)cc2)coc1=O	none
COc1ccc(/C(C)=N/Nc2nc(C)cc(-c3ccccc3)n2)cc1	MCF10A rerep inconclusive, SW480 rereplic inconclusive (no result: RORg inh, VP16 counter)
O=C(Nc1cccc(S(=O)(=O)N2CCCC2)c1)c1cccc(S(=O)(=O)N2CCOCC2)c1	none (no result: RORg inh, VP16 counter)
CC12COC3(C(=O)Nc4ccccc4F)CC1CCC32C (stereo unspecified)	RORg inh 10µM
COc1ccc(C(=O)CC(C(=O)O)c2ccc3c(c2)OCO3)cc1OC (stereo unspecified)	none (no result: RORg inh, VP16 counter, MCF10A rerep, SW480 rereplic)
C[C@H]1CN([C@@H](C)CO)C(=O)CCCn2nncc2CO[C@H]1CN(C)S(=O)(=O)c1ccc2ccccc2c1	none (no result: RORg inh, VP16 counter, MCF10A rerep, SW480 rereplic)
O=C(NCCCN1CCCC1=O)c1ccc(Cl)c(S(=O)(=O)N2CCCCC2)c1	SW480 rereplic inconclusive (no result: RORg inh, VP16 counter)
OC(c1ccc(-c2ccccc2)cc1)c1ncc(-c2ccc(C(F)(F)F)cc2)[nH]1 (stereo unspecified)	none (no result: RORg inh, VP16 counter, MCF10A rerep, SW480 rereplic)
O=C(/C=C/c1cccc(F)c1)NC1CCN(Cc2ccccc2)CC1	none
O=c1c(/C=C(\O)c2ccc(F)cc2)nc2ccccc2n1-c1ccccc1	none
COc1cc2c(cc1OC)CN(C(=O)COc1ccccc1C#N)CC2	IL1B secr inh -73.6
CCCn1c(O)c(N=Nc2ccc3ccccc3n2)c2ccccc21	none
CN(CCOc1ccccc1)C(=O)c1ccc(N2CCCC2)c([N+](=O)[O-])c1	none
CCOC(=O)[C@]12Cc3c(cc(OC)c(OC)c3OC)[C@H]1N(CCC(=O)OC)C(=O)c1cc(OC)ccc12	IL1B secr inh -116 (no result: RORg inh, VP16 counter, MCF10A rerep, SW480 rereplic)
Cc1ccc(S(=O)(=O)N2CCN(C(=O)c3c(C)nn(-c4ccccc4)c3Cl)CC2)cc1	IL1B secr inh -54, MCF10A rerep inconclusive, SW480 rereplic inconclusive
CCCCC(=O)OCc1nc2ccccc2s1	RORg inh inconclusive
CSc1ccc(CCNS(=O)(=O)c2csc(C(N)=O)c2)cc1	VP16 counter inconclusive
OC[C@@H]1[C@@H](c2ccc(F)cc2)C(c2ccccc2)=NN1c1ccccc1	VP16 counter inconclusive, IL1B secr inh inconclusive, MCF10A rerep inconclusive, SW480 rereplic 18.4µM
